An excerpt weighted towards active compounds, which were near 4.2% of everything screened.
NLRP3 yeast inh – NALP3 inflammasome inhibitors in reconstituted yeast, primary screen, luminescence, uHTS. Yeast reconstituted NLRP3/ASC/caspase-1, beta-gal luminescence, 24 h. AID 2825, 2010. actives 0.39% (n = 330,000). inhibition, % at 10 µM;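 active = inhibition of 50% or more; inactive = inhibition below 50%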;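 also: plate controls were induced DMSO wells for no effect and uninduced yeast grown without galactose for full effect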
V-ATPase pHluor – regulators of yeast V-ATPase proton pumping, primary screen, pHLuorin cytosolic pH fluorescence | AID 504577, 2011 | actives 0.37% (n = 350,000) | S. cerevisiae | response, % at 10 µM; in the data active = response mostly above about 7.3%, no sharp cut-off; inactive = mostly below about 5.4%; also: actives read high
NALP1 yeast inh – NALP1 inflammasome inhibitors in reconstituted yeast, colorimetric, S. cerevisiae, triplicate retest; S. cerevisiae NALP1/ASC/caspase-1 growth, X-gal OD620, 72 h; inhibition, % at 10 µM; actives 0.61% (n = 280,000); in the data active = inhibition mostly above about 24%, no sharp cut-off; inactive = mostly below about 32%
tim23-1 inh – growth inhibitors of tim23-1 mutant yeast, primary screen, luminescence, uHTS; S. cerevisiae tim23-1 growth, BacTiter-Glo luminescence, 24 h; inhibition, % at 20 µM; actives 1.3% (n = 330,000); AID 463212, 2010;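 active = growth inhibition of the mutant yeast at or above 50%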;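 also: temperature-sensitive mutant grown at 25 °C; plate controls were DMSO-treated mutant yeast for no effect and medium wells lacking yeast for full effect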
tim10-1 inh – growth inhibitors of tim10-1 mutant yeast, primary screen, luminescence, uHTS. S. cerevisiae tim10-1 ts strain growth, BacTiter-Glo, 24 h. inhibition, % at 20 µM. actives 2.2% (n = 330,000);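 active = inhibition of at least 40%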;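 also: mutant grown at 25 °C; 0% = DMSO wells with yeast and 100% = wells holding no yeast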
TIM10 inh – growth inhibitors of isogenic TIM10 control yeast, primary screen, counter-screen for tim10-1 yeast inhibitor project, luminescence, uHTS | S. cerevisiae TIM10 strain growth, BacTiter-Glo luminescence, 24 h | inhibition, % at 10 µM | actives 1.4% (n = 330,000) | AID 463195, 2010;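 active = inhibition of 40% or more at the single tested concentration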;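 also: wild-type TIM10 isogenic control strain grown at permissive 25 °C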
tim10-1 confirm – growth inhibitors of tim10-1 mutant yeast, confirmation, single concentration, luminescence, S. cerevisiae. shares compounds with tim10-1 inh. S. cerevisiae tim10-1 ts strain growth, BacTiter-Glo, 24 h. inhibition, % at 20 µM. actives 56% (n = 7,400);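 active = inhibition of yeast growth at or above a set limit in either of two repeat tests at 20 µM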;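 also: tim10-1 mutant grown at permissive 25 °C to find synthetic lethal compounds; 0% = DMSO yeast wells and 100% = medium wells without yeast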
TIM10 conf – growth inhibitors of wild-type TIM10 yeast, confirmation, counter-screen for tim10-1 synthetic lethality project, single concentration, luminescence, S. cerevisiae; shares compounds with TIM10 inh; S. cerevisiae tim10 strain growth, BacTiter-Glo luminescence, 24 h; inhibition, % at 10 µM; actives 63% (n = 4,600); AID 463215, 2010;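 active = inhibition of yeast growth at or above a set limit in either of two replicates at 10 µM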;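 also: this counterscreen used the strain with wild-type TIM10; 0% = yeast with DMSO and 100% = medium wells lacking yeast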
Numbers without * were called inactive; . = no result given.

SMILES | NLRP3 yeast inh | V-ATPase pHluor | NALP1 yeast inh | tim23-1 inh | tim10-1 inh | TIM10 inh | tim10-1 confirm | TIM10 conf
COc1ccc(OC)c(S(=O)(=O)n2nnc3cc(Cl)ccc32)c1 | 17 | -1 | 25 | 10 | 19 | 0 | . | .
CC1CCN(CC(CS(=O)(=O)c2ccc([N+](=O)[O-])cc2)N2CCC(C)CC2)CC1 (centres undefined) | 24 | -1 | . | 43 | 45* | 60* | 49* | 48*
O=C(NCCCCCc1nc2ccccc2[nH]1)c1ccccc1Cl | 9 | 0 | . | 9 | -12 | -13 | . | .
N#C/C(C(=O)Nc1ccc(Cl)cc1)=C(/S)Nc1ccccc1 | 20 | 1 | 19 | 17 | 69* | 45* | 60* | 56*
C=C1C(=O)O[C@@H]2[C@H]3O[C@]3(C)CC/C=C(\C)CC[C@@H]12 | -8 | 10 | . | 46 | 54* | 49* | 38* | 53*
Cc1c(OC(=O)CNC(=O)OC(C)(C)C)ccc2c3c(c(=O)oc12)CCC3 | -9 | -1 | 13 | 41 | 49* | 45* | 39* | 47*
FC(F)(F)c1ccccc1-c1nc(-c2ccncc2)no1 | 4 | -1 | 10 | -9 | -47 | 5 | . | .
CCCCS(=O)(=O)/C=C\C=C/S(=O)(=O)CCCC | 5 | 2 | 126* | 43 | 70* | 59* | 42* | 61*
O=C1Nc2ccccc2/C1=C/c1cccnc1 | -2 | 0 | 5 | 40 | 49* | 51* | 36* | 32*
Nc1nc(Nc2ccccc2)nc(NCc2ccco2)c1[N+](=O)[O-] | 2 | -8 | 24 | 37 | 9 | -2 | . | .
Cc1ccc(CNC(=O)/C(C#N)=C\c2ccc(N(C)C)cc2)cc1 | 9 | . | 0 | 20 | 45* | 45* | 29 | 17
O=C(Nc1nc(-c2ccccc2)cs1)c1ccc(Br)o1 | -40 | 4 | 11 | 50 | 41* | 41* | 48* | 50*
Cc1nc2c3cc(F)ccc3n(Cc3ccccc3)c2s1 | -48 | -1 | . | 33 | 45* | 48* | 36* | 37*
S=C(NCc1ccccc1)N/N=C/c1cccs1 | 31 | -4 | -3 | 39 | 32 | 34 | . | .
Nc1cc2nc3ccccc3oc-2cc1=O | 28 | 1 | 30 | 21 | 12 | -7 | . | .
O=c1c2c(ncn2C2CCCC2)n(Cc2ccccc2)c(=O)n1CCOc1ccc(Br)cc1 | 8 | 3 | 20 | 25 | 34 | 11 | . | .
Cc1ccc(Cn2ncc3c(NN)ncnc32)cc1 | -17 | 2 | -10 | 30 | 27 | 26 | . | .
Cc1nn(-c2ccc(F)cc2)c(C)c1NS(=O)(=O)c1ccc(Cl)cc1 | 6 | 2 | 19 | 48 | 48* | 51* | 40* | 22
Oc1ccccc1C=NNC(=S)Nc1ccc(F)cc1 | . | -2 | . | . | . | . | . | .
c1ccc(Nc2cccc(Nc3ccccc3)n2)cc1 | 28 | -2 | 18 | 39 | 64* | 60* | 57* | -10
CCN1/C(=C\C=C(C(C)=O)C(C)=O)Sc2ccccc21 | 28 | 1 | 4 | 8 | 7 | 20 | . | .
O=C1c2cccc3c([N+](=O)[O-])ccc(c23)C(=O)N1c1nccs1 | -1 | -32 | 2 | 38 | 84* | 69* | 73* | 96*
S=c1[nH]nc(COc2ccccc2)n1/N=C/c1ccc(Br)cc1 | 24 | 0 | -8 | 17 | 33 | 9 | . | .
Fc1cccc(NC(=S)NCCc2ccccc2)c1 | 1 | -5 | 6 | 37 | 37 | 23 | . | .
O=C(CCCCl)NC(=S)Nc1cc(C(F)(F)F)ccc1N1CCOCC1 | 4 | -1 | 16 | 48 | 53* | 57* | 48* | 50*
SMILES | NLRP3 yeast inh | V-ATPase pHluor | NALP1 yeast inh | tim23-1 inh | tim10-1 inh | TIM10 inh | tim10-1 confirm | TIM10 conf
COc1cccc(N2C(C(C)=O)=NN(c3ccccc3)C2c2ccc(N3CCOCC3)cc2)c1 (centres undefined) | 7 | -4 | 9 | 30 | 48* | 42* | 32* | -10
CCc1ccccc1NC(=O)CSc1nnc([C@H](CCSC)NC(=O)OC(C)(C)C)o1 | 15 | 5 | 12 | 3 | 8 | -6 | . | .
Cc1ccc2c(c1)Oc1ccc(NC(=O)CCl)cc1C(=O)N2 | -26 | 4 | 12 | 44 | 43* | 50* | 30* | 33*
C/C(=N\OCC(=O)NC12CC3CC(CC(C3)C1)C2)c1cc2ccccc2o1 | 10 | -1 | 28 | 19 | 45* | 40* | 22 | 36*
Cc1ccsc1/C=N/NC(=S)NCCc1ccccc1 | 3 | 1 | 2 | 18 | 54* | 41* | -17 | 44*
CCN(CC)c1ccc(/C=N/NC(=S)NCc2ccc(OC)cc2)cc1 | 17 | -3 | 31 | 12 | 45* | 45* | 27 | 42*
Cc1cccc(/C=C/C(=O)c2ccc([N+](=O)[O-])o2)c1 | 34 | 6 | . | 45 | 53* | 89* | 7 | 98*
O=[N+]([O-])c1ccc2nc(CN3CCCCC3)[nH]c2c1 | 2 | -7 | -4 | -1 | -12 | 11 | . | .
C=CCN1C(=O)CS/C1=C(\C#N)S(=O)(=O)c1ccc(C)cc1 | 13 | -7 | 13 | 11 | 11 | 15 | . | .
Cc1scc(-c2n[nH]c(=S)n2C(C)c2ccccc2)c1C (centres undefined) | 31 | -1 | 12 | 37 | 42* | 43* | 29 | 10
Nc1nc(-c2ccc(Br)s2)c(Br)s1 | 8 | -2 | 17 | 47 | 54* | 52* | 36* | -10
Cc1ccc(C(=O)Nc2nc3n(n2)C(c2ccccc2)CC(=O)N3)cc1 (centres undefined) | 12 | 5 | . | -4 | 24 | 15 | . | .
Cc1ccc(S(=O)(=O)NC(=O)Nc2ccc(F)cc2)cc1 | 5 | 1 | 25 | 7 | 7 | 15 | . | .

Screens (PubChem)
